Results filed as inconclusive are left out. The source made the active and inactive calls. Unless noted, calls follow the shape of the full dose curve.
How the values were obtained:
[1] = qHTS assay to identify small molecule agonists of the vitamin D receptor (VDR) signaling pathway - cell viability counter screen (AID 743224; active = well fitted curve in the direction sought with a large enough effect in the repeat runs; an effect the other way counts as inactive or inconclusive; also: series mostly up to about 63 µM; % is scaled to controls: 0 for no effect and ±100 for the full control effect; nearly all actives have a fitted effect of over 50% in size)
In short: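 Plated VDR-bla cells (4 h, 37C) received compound, incubated 16 h, then LiveBLAzer substrate 2 h RT; CellTiter-Glo added afterwards, luminescence read at 30 min.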

[2] = qHTS assay to identify small molecule agonists of the NFkB signaling pathway (AID 1159509; active = well fitted curve in the direction sought with a large enough effect in the signal ratio in the repeat runs, not every such curve was filed as active; the % refers to the signal ratio; also: series mostly up to about 61 µM; % is scaled to controls: 0 for no effect and ±100 for the full control effect)
In short: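 NFkB-bla ME-180 cells with a beta-lactamase reporter under an NF-kB response element were plated overnight, treated with compounds in DMSO for 5 hr at 37 C, then loaded with FRET substrate for 1.5 hr at room temperature.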

[3] = qHTS assay to identify small molecule agonists of the NFkB signaling pathway - cell viability counter screen (AID 1159515); also: series mostly up to about 61 µM; % is scaled to controls: 0 for no effect and ±100 for the full control effect; nearly all actives have a fitted effect of over 55% in size
In short: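 Using the same wells as the NFkB reporter read, ME-180 NFkB-bla cells given compounds for 5 hr were assessed for viability via CellTiter-Glo, with luminescence taken after a 30 min room-temperature incubation.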

[4] = qHTS assay to identify small molecule agonists of the endoplasmic reticulum stress response signaling pathway (AID 1159516; active = well fitted activation curve with a large enough effect in the signal ratio in the repeat runs, not every such curve was filed as active; the % refers to the signal ratio; also: % is scaled to controls: 0 for no effect and ±100 for the full control effect)
In short: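 An ESRE-bla HeLa cell assay: compounds were pin-transferred from DMSO onto overnight-plated cells and left 5 hr at 37 C. Substrate was then loaded for 2 hr at room temperature before reading fluorescence at 460 nm and 530 nm.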

[5] = qHTS assay to identify small molecule agonists of the endoplasmic reticulum stress response signaling pathway - cell viability counter screen (AID 1159517);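 also: HeLa cells carrying an ER stress response element beta-lactamase reporter; series mostly up to about 61 µM; % is scaled to controls: 0 for no effect and ±100 for the full control effect; nearly all actives have a fitted effect of over 50% in size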
In short: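 Counter-screen wells were identical to the reporter wells. Cells were plated at 1,500 per well and dosed for 5 hr, then read for luminescence 30 min after CellTiter-Glo addition.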

[6] = biological target: Nuclear receptor ROR-gamma (Homo sapiens) (UniProt P51449); test: qHTS assay to identify small molecule antagonists of the retinoid-related orphan receptor gamma (ROR-gamma) signaling pathway (AID 1159521; active = well fitted curve in the direction sought with a large enough effect in the repeat runs; an effect the other way counts as inactive or inconclusive;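 also: CHO cells with doxycycline inducible ROR-gamma driving an RORE luciferase reporter; top concentration of the series differs between compounds; % is scaled to controls: 0 for no effect and ±100 for the full control effect; nearly all actives have a fitted effect of over 50% in size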)
In short: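 Inducible-expression reporter assay: doxycycline (1 uM final) switched on RORγ in CHO cells bearing a ROR response element-luciferase construct, with test compounds present from 2 h beforehand. Decreased luminescence after 16 h defined antagonist activity.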

[7] = qHTS assay to identify small molecule agonists of the AP-1 signaling pathway - cell viability counter screen (AID 1159525); also: nearly all actives have a fitted effect of over 55% in size
In short: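 AP-1-bla ME-180 cells in Opti-MEM with 0.5% dialyzed FBS, compound exposure 5 h at 37 C in 15-point titration. Viability read in the same wells as ATP content by CellTiter-Glo luminescence, normalised to tetra-n-octylammonium bromide and DMSO controls.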

[8] = qHTS assay to identify small molecule agonists of the AP-1 signaling pathway (AID 1159526); also: % is scaled to controls: 0 for no effect and ±100 for the full control effect
[9] = qHTS assay to identify small molecule antagonists of the vitamin D receptor (VDR) signaling pathway - cell viability counter screen (AID 743225; active = well fitted curve in the direction sought with a large enough effect in the repeat runs; an effect the other way counts as inactive or inconclusive; also: % is scaled to controls: 0 for no effect and ±100 for the full control effect; nearly all actives have a fitted effect of over 50% in size)
In short: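 Same-well multiplex: following 16 h treatment of HEK 293T cells carrying a UAS-driven beta-lactamase reporter with compound and agonist (3 nM final), and a 2 h FRET substrate step, CellTiter-Glo was added and luminescence read after 30 min.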

[10] = qHTS assay to identify small molecule antagonists of the retinoid-related orphan receptor gamma (ROR-gamma) signaling pathway - cell viability counter screen (AID 1159520; active = well fitted curve in the direction sought with a large enough effect in the repeat runs; an effect the other way counts as inactive or inconclusive)
In short: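 Tet-on ROR gamma CHO cells were given compounds for 2 hr, then doxycycline hyclate at 1 uM final, and incubated 16 hr at 37 C. Viability was measured as ATP content by CellTiter-Glo luminescence.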

CC(C)(C)OC(=O)c1ccc(O)cc1
inactive: Potency [1] | outcome [2] | outcome [3] | outcome [4] | Potency [5] | outcome [6] | outcome [7] | outcome [8]

CCC(C)NC(N)=O (configuration not stated)
inactive: outcome [9] | outcome [2] | outcome [3] | outcome [4] | Potency [5] | outcome [10] | outcome [7] | outcome [8]

OCCN(CCO)c1cccc(Cl)c1
inactive: Potency [1] | outcome [9] | outcome [2] | outcome [3] | outcome [4] | Potency [5] | outcome [6] | outcome [8]

Brc1ccc(-c2ccccc2)cc1
inactive: Potency [1] | outcome [2] | outcome [3] | outcome [4] | Potency [5] | outcome [6] | outcome [7] | outcome [8]

Nc1ccc([N+](=O)[O-])c(N)c1
inactive: Potency [1] | outcome [9] | outcome [2] | outcome [3] | outcome [4] | Potency [5] | outcome [6] | outcome [7] | outcome [8]

C=C1CC/C=C(\C)CC[C@@H]2[C@@H]1CC2(C)C
inactive: Potency [1] | outcome [9] | outcome [2] | outcome [3] | outcome [4] | Potency [5] | outcome [6] | outcome [7] | outcome [8]

O=C(O)C(=O)Cc1ccccc1
inactive: Potency [1] | outcome [9] | outcome [2] | outcome [3] | outcome [4] | Potency [5] | outcome [6] | outcome [7] | outcome [8]

CC(S)C(=O)NCC(=O)O (configuration not stated)
inactive: outcome [9] | outcome [2] | outcome [3] | outcome [4] | Potency [5] | outcome [10] | outcome [7] | outcome [8]

COc1ccc(Br)c(C)c1
inactive: Potency [1] | outcome [9] | outcome [2] | outcome [3] | outcome [4] | Potency [5] | outcome [6] | outcome [8]

CC(C)N(c1ccccc1)C(C)C
inactive: Potency [1] | outcome [9] | outcome [2] | outcome [3] | outcome [4] | Potency [5] | outcome [6] | outcome [7] | outcome [8]

CN(C)c1ccc(C=O)cc1
inactive: Potency [1] | outcome [9] | outcome [2] | outcome [3] | outcome [4] | Potency [5] | outcome [10] | outcome [8]

O=C(O)Cc1cn(-c2ccccc2)nc1-c1ccc(Cl)cc1
inactive: outcome [9] | outcome [2] | outcome [3] | outcome [4] | Potency [5] | outcome [6] | outcome [7] | outcome [8]

CCOC(=O)CC(=O)c1ccccc1
inactive: outcome [2] | outcome [3] | outcome [4] | Potency [5] | outcome [6] | outcome [7] | outcome [8]

CCCCN
inactive: Potency [1] | outcome [9] | outcome [2] | outcome [3] | outcome [4] | Potency [5] | outcome [6] | outcome [7] | outcome [8]

Cc1ccsc1/C=C/C1=NCCCN1C
inactive: Potency [1] | outcome [9] | outcome [2] | outcome [3] | outcome [4] | Potency [5] | outcome [6] | outcome [7] | outcome [8]

O=Cc1ccc(Cl)c(Cl)c1
inactive: outcome [2] | outcome [3] | outcome [4] | Potency [5] | outcome [6] | outcome [7] | outcome [8]

Cc1cccc(C)c1NC(=O)c1ccccc1C(=O)O
inactive: Potency [1] | outcome [9] | outcome [2] | outcome [3] | outcome [4] | Potency [5] | outcome [10] | outcome [8]

O=C(O)c1ccc(Cl)cc1Cl
inactive: Potency [1] | outcome [9] | outcome [2] | outcome [3] | outcome [4] | Potency [5] | outcome [6] | outcome [8]

CC(=O)c1ccc2c(c1)Cc1ccccc1-2
inactive: Potency [1] | outcome [9] | outcome [2] | outcome [3] | outcome [4] | Potency [5] | outcome [10] | outcome [7] | outcome [8]

COC(=O)C1CC(=O)C(C(=O)OC)CC1=O (configuration not stated)
inactive: viability change, negative = cytotoxic [9] 3.99% [at 6.95 µM] | activation [2] 0.23% [at 6.95 µM] | activity, negative = cytotoxic [3] 4.94% [at 6.95 µM] | activation [4] 4.12% [at 6.95 µM] | activity change, negative = cytotoxicity [5] 4.71% [at 6.95 µM] | activity, negative = cytotoxicity [10] 6.36% [at 8.39 µM] | viability change, negative = cytotoxic [7] 2.24% [at 6.97 µM] | activation [8] 1.04% [at 6.97 µM]

CNC(=O)[C@H]1O[C@@H](n2cnc3c(NCc4cc(Cl)ccc4OCc4cc(C)no4)ncnc32)[C@H](O)[C@@H]1N
inactive: Potency [1] | outcome [9] | outcome [2] | outcome [3] | outcome [4] | Potency [5] | outcome [10] | outcome [7] | outcome [8]

CCC(C)(CCC(C)C)C(=O)O (configuration not stated)
inactive: Potency [1] | outcome [9] | outcome [2] | outcome [3] | outcome [4] | Potency [5] | outcome [6] | outcome [7] | outcome [8]

COc1cc(C(=S)N2CCOCC2)cc(OC)c1OC
inactive: Potency [1] | outcome [2] | outcome [3] | outcome [4] | Potency [5] | outcome [10] | outcome [8]

CC(=O)Nc1cccc(C)c1
inactive: outcome [9] | outcome [2] | outcome [3] | outcome [4] | Potency [5] | outcome [6] | outcome [7] | outcome [8]

CC(N)C(=O)OC(C)(C)Cc1ccc(Cl)cc1 (configuration not stated)
inactive: Potency [1] | outcome [9] | outcome [2] | outcome [3] | outcome [4] | Potency [5] | outcome [6] | outcome [7] | outcome [8]

— PubChem BioAssay (Tox21)
